This is one part of the list. Unmarked numbers belong to inactive results. Calls of active or inactive are those of the source.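 The calls were made as follows: active = inhibition at or below a set negative limit, negative inhibition meaning the enzyme was activated; inactive = the rest.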

The record followed here is PubChem BioAssay AID504708 (Sanford-Burnham Center for Chemical Genomics, 2011).

The experiment addresses Hexokinase HKDC1 (Homo sapiens) (UniProt Q2TB90). Nature of the experiment: compounds raising human HKDC1 activity – biochemical, single concentration, confirmation (AID 504708). To be noted: recombinant HKDC1, G6PDH/diaphorase resazurin fluorescence; at 20 µM; hits give low values. In general terms: The colour change of resazurin is a common sign of viable cells or microbes.

Chain of Hexokinase HKDC1 (Homo sapiens) (Q2TB90 whole entry, looked up): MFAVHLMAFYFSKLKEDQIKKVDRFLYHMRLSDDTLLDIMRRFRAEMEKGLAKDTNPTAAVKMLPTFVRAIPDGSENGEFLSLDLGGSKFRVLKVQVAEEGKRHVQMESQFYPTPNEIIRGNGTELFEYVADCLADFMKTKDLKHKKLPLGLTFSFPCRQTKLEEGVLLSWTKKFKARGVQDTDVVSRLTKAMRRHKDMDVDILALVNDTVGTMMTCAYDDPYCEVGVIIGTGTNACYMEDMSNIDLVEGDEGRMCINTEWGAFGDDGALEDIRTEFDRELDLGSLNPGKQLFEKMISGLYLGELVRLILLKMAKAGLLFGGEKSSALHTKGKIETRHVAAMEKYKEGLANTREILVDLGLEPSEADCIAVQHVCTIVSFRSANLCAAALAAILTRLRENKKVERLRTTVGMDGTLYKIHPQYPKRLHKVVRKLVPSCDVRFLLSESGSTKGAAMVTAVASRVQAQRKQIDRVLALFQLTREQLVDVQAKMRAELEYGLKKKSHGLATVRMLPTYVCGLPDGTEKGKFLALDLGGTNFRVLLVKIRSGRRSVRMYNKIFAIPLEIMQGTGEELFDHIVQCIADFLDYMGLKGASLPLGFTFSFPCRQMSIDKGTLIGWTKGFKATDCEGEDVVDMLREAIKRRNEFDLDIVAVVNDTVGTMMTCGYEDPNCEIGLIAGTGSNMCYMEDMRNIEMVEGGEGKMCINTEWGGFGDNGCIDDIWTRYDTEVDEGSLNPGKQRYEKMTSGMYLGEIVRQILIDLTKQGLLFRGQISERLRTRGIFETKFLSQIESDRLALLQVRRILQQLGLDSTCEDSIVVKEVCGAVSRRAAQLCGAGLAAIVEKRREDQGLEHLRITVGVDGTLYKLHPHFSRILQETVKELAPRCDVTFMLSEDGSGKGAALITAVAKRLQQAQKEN

As usually defined, the inhibition is the drop in the measured response relative to a control, in per cent. For `CC(=O)OC1C2(CC3N4C(=O)C5(CO)SSC4(CC31O)C(=O)N5C)OC(C)C(C)(C)C2=O` (configuration not stated), the inhibition is -77% (active).

In the case of `O=C1NC(=O)N(c2ccc(F)cc2)C(=O)/C1=C/c1ccc2c(c1)CCCN2Cc1ccccc1`, the inhibition was 1.36%.
